From PubChem BioAssay (NCI)
This is part of a sample that, as a whole, favours compounds with a hit. Of some 83,000 tested, about 20% had one in any assay.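 Single-dose data. Exposure time 48 hours. Values below 10 considered active.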 The source made the active and inactive calls.

Experiments:
Experiment in all cases: NCI-60 one-dose screen, 48 h (100 = growth as untreated, 0 = no growth, -100 = all killed)
Details in all cases: 10 µM unless noted
[1] = system: SK-MEL-2 melanoma
[2] = system: EKVX NSCLC
[3] = system: SN12C renal
[4] = system: UO-31 renal
[5] = system: TK-10 renal
[6] = system: CAKI-1 renal
[7] = system: CCRF-CEM leukemia
[8] = system: MOLT-4 leukemia
[9] = system: ACHN renal
[10] = system: A498 renal

Measured: growth

CN1CCOCCN(C)Cc2ccc3ccc(cc3c2)CN(C)CCOCCN(C)Cc2ccc3ccc(cc3c2)C1
inactive: [1] 114% | [2] 106% | [3] 92.6% | [4] 80.8% | [5] 97.4% | [6] 77.7% | [7] 56.3% | [8] 74%

COc1ccc(C2C3=C(COC3=O)N(CCO)c3cc4c(cc32)OCO4)cc1OC (centres undefined)
inactive: [1] 93.2% | [2] 96.1% | [3] 94.8% | [5] 105% | [9] 101% | [6] 98.4% | [8] 88.5%

COc1cc2c(c(OC)c1OC)CCC(c1cccc(C(=O)Nc3ccc(Br)cc3)c1)O2 (centres undefined)
active: [10] -3.18%
inactive: [1] 46.4% | [2] 60.5% | [3] 47.1% | [5] 77.4% | [9] 67.9% | [6] 73.6% | [7] 53.3% | [8] 25.1%

O=C(NNc1nc2cc(F)ccc2n2c(CN3CCOCC3)ccc12)c1ccccc1
inactive: [1] 34.6% | [2] 14.2% | [3] 10.1% | [5] 46%
active: [9] 8.05% | [6] 7.45% | [10] -22.4% | [7] 3.36% | [8] 2.3%

C=CCn1cc(-c2nc3ccccc3s2)c2cc(-c3ccc4c5c(cccc35)C(=O)N(CCO)C4=O)ccc21
inactive: [1] 105% | [2] 81.3% | [3] 89.2% | [5] 138% | [9] 94.5% | [6] 75.2% | [7] 104% | [8] 91.3%

Cc1cc(=O)oc2cc(Oc3nc(Br)cn4c(Br)cnc34)ccc12
inactive: [1] 78% | [2] 75.6% | [3] 75.8% | [5] 114% | [9] 65.8% | [6] 95.7% | [10] 97.4% | [7] 106% | [8] 87.5%

O=C(/C=C/c1ccco1)Nc1ncc(Cc2cc(Cl)ccc2Cl)s1
inactive: [1] 36.3% | [2] 34.2% | [3] 29.6% | [4] 36.6% | [5] 51.5% | [6] 36.5% | [7] 17.3% | [8] 14%

CCSc1ccnc(N)n1
inactive: [1] 106% | [2] 104% | [3] 106% | [5] 101% | [9] 96.8% | [6] 82.1% | [10] 98.1% | [7] 97.3% | [8] 124%

COc1ccc(C2[C@@H](Cl)C(=O)N2c2cc(OC)c(OC)c(OC)c2)cc1Cl (some centres undefined)
inactive: [1] 15% | [2] 35.4% | [3] 29.1% | [4] 45.3% | [5] 63.9% | [6] 26.5% | [8] 13.5%
active: [7] 9.36%

CC1(C)N=C(N)N=C(N)N1c1ccc(S(=O)(=O)Nc2nccs2)cc1
inactive: [1] 106% | [2] 102% | [3] 95.2% | [5] 86.1% | [9] 108% | [6] 94.3% | [10] 96.2% | [7] 101% | [8] 103%

C=C1SC(=Nc2ccccc2Cl)N(C(=O)c2sc3ccccc3c2Cl)C1(C)C
inactive: [1] 151% | [2] 54.4% | [3] 78.9% | [5] 107% | [9] 46.1% | [6] 49% | [10] 90.5% | [7] 19.8% | [8] 20.3%

O=C(/C=C/C12c3ccccc3C(c3ccccc31)C1C(=O)NC(=O)C12)c1ccc(I)cc1 (centres undefined)
active: [8] 6.91%
inactive: [1] 56.7% | [2] 66.1% | [3] 50.9% | [5] 66.7% | [9] 67.6% | [6] 60.4% | [10] 56.1%

CC12OC(CC(O)C1O)n1c3ccccc3c3c4c(c5c6ccccc6n2c5c31)C(=O)N(CCN1CCCC1)C4=O (centres undefined)
inactive: [1] 31.9% | [2] 38.4% | [3] 14.9% | [5] 21.2% | [6] 15.4% | [10] 17.8% | [7] 20.3%
active: [9] -38.1% | [8] -3.23%

O=[N+]([O-])c1ccccc1Sc1ccccc1[N+](=O)[O-]
inactive: [1] 97.2% | [2] 91.2% | [3] 99.3% | [5] 85.2% | [9] 102% | [10] 81.2% | [7] 107% | [8] 94.8%
active: [6] -54.5%

O=C(Oc1ccc2c(c1)sc1nc(-c3ccccc3)[nH]c(=O)c12)C(F)(F)F
inactive: [1] 26.6% | [2] 58.8% | [3] 32% | [5] 61.7% | [9] 29% | [6] 19.3% | [10] 23.6% | [7] 21.9% | [8] 13.5%

CC(C)Cc1nc(Nc2ccccc2)[nH]c(=O)c1C#N
inactive: [1] 40.5% | [2] 59.4% | [3] 52.8% | [5] 82% | [9] 57.5% | [6] 50.9% | [10] 19.4% | [8] 61.6%

O=C(Nc1ccc(Oc2cccc(Cl)c2)c(Cl)c1)c1cccnn1
inactive: [1] 102% | [2] 87.3% | [3] 83.2% | [5] 75% | [9] 97.9% | [6] 80.8% | [10] 87.4% | [7] 84% | [8] 80.1%

C#Cc1cccc(Nc2ncnc3cc(NC(=O)CCl)ccc23)c1
active: [1] -61.5% | [2] -45.5% | [3] -78.1% | [5] -91.5% | [6] -82.4% | [8] -16.4%
inactive: [10] 20.5%

CCOC(=O)c1nnn(-c2no[n+]([O-])c2-c2ccc(OC)cc2)c1COc1cccc2cccnc12
inactive: [2] 44.8% | [5] 33.2% | [9] 21.8% | [6] 24.1% | [10] 103% | [8] 10%
active: [1] 3.57% | [3] 3.95% | [7] 4.84%

N#Cc1nn(-c2cc(=O)[nH]c3ccc(Br)cc23)c(N)c1C#N
inactive: [1] 103% | [2] 87.5% | [3] 87.3% | [5] 110% | [9] 91% | [6] 90.5% | [10] 105%
active: [7] -32% | [8] -16.1%

Cc1ccc(S(=O)(=O)OCC#CCOS(=O)(=O)c2ccc(C)cc2)cc1
inactive: [1] 66.4% | [2] 60.9% | [3] 64.1% | [5] 101% | [9] 49.5% | [10] 85.9% | [8] 46.3%
active: [6] -82.9% | [7] 7.43%

CS(=O)(=O)c1ccc(-c2nc3ccccc3n2CC(=O)N/N=C/c2ccccc2)cc1
inactive: [1] 99.7% | [2] 92.9% | [3] 108% | [5] 103% | [9] 101% | [6] 89.4% | [10] 111% | [7] 104% | [8] 117%

N#Cc1c(-c2ccc(Br)cc2)nc2c(N=Nc3ccc(S(N)(=O)=O)cc3)c(N)nn2c1N
active: [7] -4.46% | [8] 1.59%
inactive: [1] 43.4% | [2] 71.1% | [3] 45.6% | [5] 73.2% | [9] 71.1% | [6] 52.5% | [10] 65%

C[C@@H]1NC(=O)[C@H](Cc2ccccc2)N(Cc2cccnc2)C1=O
inactive: [1] 96.7% | [2] 109% | [3] 93.6% | [5] 95% | [9] 97.3% | [6] 90.2% | [10] 63.5% | [7] 109% | [8] 101%

CN(C)/C(N)=N/N=C(\c1ccccc1)c1ccccn1
inactive: [1] 106% | [2] 112% | [3] 99.4% | [5] 94.6% | [9] 95.7% | [6] 97.1% | [10] 105% | [7] 81.4% | [8] 91.5%

Cc1c(O)cc(-c2cnc(N/N=C/c3ccccc3)s2)c(O)c1C
active: [10] -20.4% | [7] 8.48% | [8] 9.73%
inactive: [1] 104% | [2] 87.2% | [3] 95.6% | [5] 129% | [6] 91.7%

CC1(C)CC[C@]23CC[C@]4(C)[C@H](CC[C@@H]5[C@@]6(C)CCNCC(C)(C)[C@@H]6CC[C@]54C)[C@H]2[C@H]1OC3
inactive: [1] 99.1% | [2] 109% | [3] 89.6% | [5] 108% | [6] 93.9% | [7] 70.8% | [8] 58.7%

CNC(=O)NCC1OC(n2cnc3c(NC(=O)Nc4ccccc4)ncnc32)C2OC(=O)CC12 (centres undefined)
inactive: [1] 70% | [2] 102% | [3] 113% | [5] 99.3% | [9] 94.9% | [6] 100% | [10] 93.7% | [8] 69.7%

O=C1/C(=C/c2c[nH]c(=O)[nH]c2=O)SC(=S)N1Cc1ccccc1
inactive: [1] 103% | [2] 74.6% | [3] 95.5% | [5] 102% | [9] 102% | [6] 93.6% | [10] 99.9% | [7] 104% | [8] 103%

COC12C=C/C(=C(/C(=O)OCc3cncnc3)C(=O)CCCCCCCCC3(OC)C=C/C(=C(/C(=O)OCc4cncnc4)C(=O)CCCCCCCC1)O3)O2
active: [1] -13.1% | [2] -20.5% | [3] -34.7% | [5] -23.6% | [9] -93.7% | [6] -43.5% | [7] -18.2% | [8] -13.4%

O=C(NCCNC(c1ccccc1)C(NCCNC(=O)c1ccccc1)c1ccccc1)c1ccccc1 (centres undefined)
active: [9] 7.15%
inactive: [1] 45.9% | [2] 123% | [3] 97.7% | [5] 97.5% | [6] 61.6% | [10] 112% | [7] 97.1% | [8] 72.2%
